# Measurements published in PubChem BioAssay (NCI).
# Compounds without any hit were thinned out: in the full panel of roughly 83,000, 20% have a hit.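 Method: cells in 96-well plates; compound added at one concentration; 48 h incubation; percent growth measured; values under 10 scored active.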 A number with no mark means an inactive call. The source made the active and inactive calls.
# Columns and labels:
# Test in all cases: NCI-60 one-dose screen, 48 h (100 = growth as untreated, 0 = no growth, -100 = all killed)
# Conditions in all cases: 10 µM unless noted
# DU-145 prostate = test system: DU-145 prostate
# K-562 leukemia = test system: K-562 leukemia
# MALME-3M melanoma = test system: MALME-3M melanoma
# MDA-MB-231 breast = test system: MDA-MB-231 breast
# SF-268 CNS = test system: SF-268 CNS
# SF-295 CNS = test system: SF-295 CNS
# SF-539 CNS = test system: SF-539 CNS
# UACC-257 melanoma = test system: UACC-257 melanoma
# M14 melanoma = test system: M14 melanoma
# HCT-15 colon = test system: HCT-15 colon
# HT29 colon = test system: HT29 colon
# SNB-75 CNS = test system: SNB-75 CNS
# SNB-19 CNS = test system: SNB-19 CNS
# U251 CNS = test system: U251 CNS
# PC-3 prostate = test system: PC-3 prostate
# SK-MEL-5 melanoma = test system: SK-MEL-5 melanoma
# UACC-62 melanoma = test system: UACC-62 melanoma
# LOX IMVI melanoma = test system: LOX IMVI melanoma
# SK-MEL-28 melanoma = test system: SK-MEL-28 melanoma
Compound,growth (DU-145 prostate),growth (K-562 leukemia),growth (MALME-3M melanoma),growth (MDA-MB-231 breast),growth (SF-268 CNS) [%],growth (SF-295 CNS) [%],growth (SF-539 CNS) [%],growth (UACC-257 melanoma),growth (M14 melanoma),growth (HCT-15 colon),growth (HT29 colon),growth (SNB-75 CNS),growth (SNB-19 CNS) [%],growth (U251 CNS),growth (PC-3 prostate) [%],growth (SK-MEL-5 melanoma),growth (UACC-62 melanoma) [%],growth (LOX IMVI melanoma),growth (SK-MEL-28 melanoma)
O=C(Nc1ccc2ncnc(Nc3ccc(Oc4cccc(F)c4)c(Cl)c3)c2c1)c1ccc(CNCCO)cc1,7.74% (active),-8.41% (active),2.04% (active),-67.2% (active),56,19.6,33.9,99.1%,-45.9% (active),22.8%,-69.2% (active),65.1%,58.8,-34% (active),27.7,73.7%,106,-76.2% (active),-44.9% (active)
O=c1[nH]nc(-c2ccc(Br)cc2)cc1Cc1ccc(O)cc1,91.5%,81.5%,106%,87.6%,89.8,107,102,106%,107%,105%,103%,91.9%,81.2,105%,80.4,87.1%,85.6,97.4%,104%
COc1cc2nc(-c3ccc(-c4nn[nH]n4)cc3)[nH]c(=O)c2cc1OC,114%,109%,215%,119%,99.9,122,99.5,122%,102%,106%,110%,106%,94.3,105%,131,102%,105,97.3%,128%
Cc1c(C2=CCCCC2)c2ccccn2c1C(=O)c1cccc(S(=O)(=O)N2CCOCC2)c1,98.3%,57.4%,73.5%,92%,75,34.6,97.2,86.8%,61.9%,83.9%,59.5%,57.8%,101,91.4%,71.1,104%,77.7,89.1%,101%
COc1ccccc1N1CCN(C(=O)c2ccc3nc(NC(=O)c4ccc(NCCc5ccccc5)c([N+](=O)[O-])c4)sc3c2)CC1,68.7%,86%,45.6%,75.7%,67.6,102,99.7,72.7%,64.4%,81.5%,83.4%,91.4%,95.2,86.4%,77.9,84.4%,71.8,81.6%,91.5%
CC(N)C(=O)NNc1n[nH]c(=S)n1N (centres undefined),109%,107%,94%,105%,94.2,94.7,100,98.8%,95.2%,93.9%,109%,92.8%,99.1,103%,99.6,97.5%,102,98.5%,102%
COc1ccc(C2CC(c3cccc(Nc4ccncc4)c3)=NN2c2ccc(Cl)cc2)cc1 (centres undefined),23.6%,0.0732% (active),-49.9% (active),40.6%,62.1,53.9,76.4,12.6%,100%,-53.3% (active),-20.2% (active),54.9%,90.4,-40% (active),30.9,61.3%,97,-80.5% (active),-80.7% (active)
CC(C)[N+](C)(CCOC(COc1ccccc1)COc1ccccc1)C(C)C,106%,53%,105%,98%,94.5,98.9,100,78.7%,100%,100%,73.4%,70.9%,86.2,83.8%,73.2,86.8%,78.6,95.5%,96.6%
NC(=O)c1cccc(-c2ccccc2N2CCCCC2)c1,99.8%,85.1%,80.8%,100%,94,89.4,97.8,99.3%,94.6%,101%,95.2%,99.7%,93,98.3%,83.9,100%,85,98.5%,98.6%
COc1ccc(C(O)c2cc3c(N)c(C(=O)Nc4ccc(Br)cc4)sc3nc2C)cc1 (centres undefined),-4.27% (active),3.49% (active),24.8%,54.1%,45.4,21.6,27.2,32.3%,3.91% (active),18.2%,-34.2% (active),-10.8% (active),36.1,17.2%,18.2,16.4%,26.1,33.4%,60%
COc1ccc(Nn2c(SCC(=O)Nc3nc(-c4ccc(Cl)cc4)cs3)nc(C)c2C)cc1,79.6%,26.9%,99.1%,79.7%,66.1,43.9,79.1,48.9%,62.5%,59.8%,30.1%,45.8%,79.2,43.5%,35.7,-21.5% (active),49.5,38.9%,86.8%
O=C(Nc1nc2ccc(C(=O)N3CCN(c4ccc(Cl)c(Cl)c4)CC3)cc2s1)c1ccc(NCCc2ccccc2)c([N+](=O)[O-])c1,101%,84.2%,86.8%,86.2%,97,96.4,101,99.4%,98.5%,98.3%,100%,98.1%,100,102%,92.4,87.9%,78.1,98.3%,105%
O=S(=O)(c1ccccc1)N1CCCc2ccccc21,112%,97%,93.6%,98.8%,95.5,98.5,102,96.3%,102%,99.3%,99.8%,95%,97.2,90.3%,91.3,102%,91.7,96.4%,105%
CC(C)(C)CC(C)(C)Nc1c(-c2ccc3c(c2)OCO3)nc2cnccn12,101%,72%,111%,83.9%,84.1,86.2,91.5,101%,45.9%,84.1%,80%,67.5%,90.9,95.6%,67,87.7%,66,94%,94.3%
COc1cc(NCCCN(CC(C)C)CC(C)C)c2ncccc2c1,106%,110%,102%,88.7%,89.5,89.4,102,90.9%,91.4%,72.9%,82.7%,95.4%,99.9,96.1%,70.4,97%,89,85.3%,97%
COc1ccc(C2CC(c3cccc(Nc4ccncc4)c3)=NN2c2ccccc2)cc1 (centres undefined),42.2%,1.17% (active),-70% (active),62.5%,72.2,64,59.7,-35.6% (active),-46% (active),-22.9% (active),-3.3% (active),65.3%,84.3,8.79% (active),37.3,49.2%,97,28.5%,-88.3% (active)
